CHX counter: counter-screen hit for Shiga toxin inhibitors, cycloheximide; cell reporter, cycloheximide protein synthesis inhibition counterscreen; max response, %; hit rate 12% among 300,000; AID 2314; in the data active = max response mostly above about 13%, no sharp cut-off; inactive = mostly below about 14%; also: read at 38.3 µM for the half of the compounds with a filed dose
Pf growth 96h: inhibits malaria parasite growth, 96 h. P. falciparum luciferase reporter growth, 96 h. Potency, µM (titrated, usually from 28.7 µM), usual class: inhibitors. hit rate 6.9% among 320,000. AID 504834
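Compounds incubated with erythrocytes infected by luciferase-expressing P. falciparum (2% hematocrit, 0.05% parasitemia final) for 96 hours, 37 C in 5% CO2. Growth inhibition scored as decreased luciferase luminescence.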
AMA1-RON2 inh: inhibitors of Plasmodium falciparum AMA1-RON2 interaction. AlphaScreen AMA1-biotinylated RON2 peptide binding. Potency, µM (doses to about 58.2 µM), usual class: inhibitors. hit rate 0.2% among 360,000. AID 720542; also: nearly all actives have a fitted effect of over 45% in size
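AMA1 (3D7) with his tag at 25 nM final met compounds first, then biotinylated RON2 peptide at 25 nM; detection used donor plus acceptor beads, 10 µg/mL apiece, read by AlphaScreen after 30 min at room temperature.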
Pf growth 48h: inhibits P. falciparum growth in the first generation, 48 h; P. falciparum luciferase growth in erythrocytes, 48 h; Potency, µM (titrated, usually from 28.7 µM), actives largely listed as inhibitors; hit rate 5.9% among 310,000; AID 504832
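Here the parasites carry a stable luciferase gene and grow inside erythrocytes in Albumax-based RPMI medium with compound for one erythrocytic cycle. Activity is scored as loss of luminescent signal.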
Shiga inhibitor: Shiga toxin inhibition; inhibition, % at 38.7 µM; hit rate 9.2% among 290,000; Vero cells, Shiga toxin protein synthesis inhibition reporter; in the data active = inhibition mostly above about 28%, no sharp cut-off; inactive = mostly below about 43%
SARS PLP yeast: blocks SARS-CoV papain-like protease in a yeast assay; Potency, µM (highest dose often 32.9 µM), usual class: activators; hit rate 0.19% among 330,000; S. cerevisiae expressing SARS-CoV PLpro, growth rescue; calls by dose curve; also: nearly all actives have a fitted effect of over 55% in size
Large screens that a line does not name were inactive; ! = not active in a repeat. Only some compounds are listed: those with a hit (about 19% of all), similar ones and a draw of the others. Unless noted, calls follow the shape of the dose curve; as a rule, active = well fitted curve in the direction sought with a large enough effect; inconclusive = small, poorly fitted or top-dose-only effect, or another doubt; inactive = no such curve, though single readings can be large; an effect the other way counts as inactive or inconclusive.

O=C(Nc1ccc2ccccc2c1)c1ccc(NS(=O)(=O)c2ccc(Br)s2)cc1	CHX counter 36, Shiga inhibitor 46
COc1ccc(COCC(O)CN2CCC(CN3C(=O)c4cccc5cccc(c45)C3=O)CC2)cc1OC (centres undefined)	Pf growth 96h 12µM, Pf growth 48h inconclusive
O=C(CSc1ccccc1)NC1CCCCCC1	CHX counter 49.3, Pf growth 96h inconclusive, Shiga inhibitor 117.9
Cc1ccc(Cn2nc(C(=O)Nc3ccc(Br)cc3)cc2C)cc1	CHX counter 54, Shiga inhibitor 154
Cc1ccc(CN2CCN(CC(=O)N/N=C/c3ccc(C)o3)CC2)cc1	SARS PLP yeast inconclusive
Cc1ccc(C(C)C)c(OCC(=O)NNC(=O)Cn2[nH]c(=O)c3ccccc3c2=O)c1	Pf growth 96h inconclusive, Pf growth 48h inconclusive (no result: CHX counter, Shiga inhibitor)
Cc1cc(O)c2c(c1)CC1C3CCC4CC(=O)CCC4(C)C3CC(=O)C21C (centres undefined)	none (no result: CHX counter, Pf growth 96h, Pf growth 48h, Shiga inhibitor, SARS PLP yeast)
CN1/C(=C\C(=O)c2cncc(Br)c2)C(C)(C)c2ccccc21	Pf growth 96h inconclusive, Pf growth 48h inconclusive
COc1ccc(NC(=O)CN(C)CC(=O)N(C)C2(C#N)CCC(C)CC2)cc1 (centres undefined)	none (no result: CHX counter, Shiga inhibitor)
O=C(N/N=C/c1cn(Cc2ccccc2)c2ccccc12)c1ccncc1	Pf growth 48h inconclusive
CC(C)C(=O)Nc1nnc(COc2ccc(Cl)cc2)s1	none
CC(C)C(c1nnnn1Cc1ccco1)N1CCN(c2cccc(Cl)c2)CC1 (centres undefined)	none
CCOc1ccc(OCCC(=O)N(CC)CC(=O)Nc2ccccc2OC)cc1	none (no result: CHX counter, Pf growth 96h, Pf growth 48h, Shiga inhibitor, SARS PLP yeast)
COc1ccccc1NS(=O)(=O)c1cc(C(=O)NCC(c2cccs2)N2CCOCC2)ccc1C (centres undefined)	Pf growth 96h inconclusive, Pf growth 48h inconclusive (no result: CHX counter, Shiga inhibitor)
CCOc1ccc(CCN2C(=O)C(=O)N([C@@H](Cc3ccccc3)CN3CCC[C@H]3CN3C(=O)C(=O)NC[C@@H]3Cc3ccccc3)C[C@@H]2Cc2ccc(O)cc2)cc1	none (no result: CHX counter, Pf growth 96h, Pf growth 48h, Shiga inhibitor, SARS PLP yeast)
COc1ccccc1/C=C/c1nc2ccccc2c(=O)o1	none (no result: CHX counter, Pf growth 96h, Pf growth 48h, Shiga inhibitor, SARS PLP yeast)
CCC(C)NC(=O)c1cn(-c2cccc(C)n2)cn1 (centres undefined)	CHX counter 20, Shiga inhibitor 53
CCc1ccccc1NC(=O)C1CCN(S(C)(=O)=O)CC1	none (no result: CHX counter, Pf growth 96h, Pf growth 48h, Shiga inhibitor, SARS PLP yeast)
Cc1ccc2[nH]c(=O)c3cc(C(=O)N(C)c4ccc(C)c(C)c4)sc3c2c1	Pf growth 96h 8.28µM, Pf growth 48h inconclusive
Cc1nccn1-c1cc(C(C)(C)C)nc2c(-c3ccccc3)cnn12	none
CCCC(=O)c1cc2c(cc1NC(=O)c1cccs1)OCCO2	Pf growth 96h inconclusive
CCOC(=O)C1CCN(c2nc(-c3ccc(C)cc3)nc3ccccc23)CC1	Pf growth 96h inconclusive, Pf growth 48h inconclusive
Cc1ccc(C2CN(c3ccccc3)CC2C(=O)c2ccc(F)cc2)cc1 (centres undefined)	Pf growth 96h inconclusive, Pf growth 48h inconclusive
Cc1ccc(NC(=O)CN(C)C(=O)c2nn(C)c(=O)c3ccccc23)cc1	none
S=C(N/N=C/c1ccc(Cl)c(Cl)c1)Nc1ccccc1Cl	CHX counter 23
Cc1cccc(N(C(=O)Cn2nnc3ccccc32)C(C(=O)NC(C)(C)C)c2ccsc2)c1 (centres undefined)	Pf growth 96h 3.3µM, Pf growth 48h 10µM
CCOC(=O)C1CCN(C(=O)CCn2c(=O)c3cccn3c3cccnc32)CC1	Pf growth 96h inconclusive, Pf growth 48h inconclusive
CCCCN(C=O)c1c(CC)nc2ccc(C(=O)N3CCN(c4ccccc4)CC3)cn12	none (no result: CHX counter, Pf growth 96h, Pf growth 48h, Shiga inhibitor, SARS PLP yeast)
CC(C)(C)OC(=O)N1CCC(NC(=O)c2nc[nH]c2C(=O)NCC(=O)OCc2ccccc2)CC1	none
Cc1cc(C(=O)Nc2ccc(Br)cc2)c2ccccc2n1	none (no result: Shiga inhibitor, SARS PLP yeast)
Cc1cc(-c2ccccc2)c2c(=O)n(-c3ccccc3)[nH]c2n1	Pf growth 96h 0.0037µM
O=[N+]([O-])c1nn(-c2ccc3c(c2)OCCO3)n(O)c1=NC1CCCCCC1	CHX counter 32, AMA1-RON2 inh inconclusive, Shiga inhibitor 84 (no result: Pf growth 48h)
COc1ccc(Nc2c3c(nc4c(-c5ccccc5)c(C)nn24)CCC3)cc1	Pf growth 96h 5.86µM, Pf growth 48h 13.1µM
CN1C(=O)c2ccccc2NC(=O)C1Cc1ccccc1 (centres undefined)	Pf growth 96h 12µM
CCC1Oc2ccc(C)cc2N(CC(=O)N2CCOCC2)C1=O (centres undefined)	Pf growth 96h inconclusive
COc1ccc(CN2C(=O)C(CC(=O)NC3CCCCC3)CC(C(=O)N(C)C)=C2C)cc1 (centres undefined)	none (no result: CHX counter, Pf growth 96h, Pf growth 48h, Shiga inhibitor, SARS PLP yeast)
Clc1cccc(-c2nn3c(Cn4cnc5ccccc54)nnc3s2)c1	Pf growth 48h 13µM
CCCS(=O)(=O)N1CCN(S(=O)(=O)c2ccccc2)CC1	Pf growth 96h inconclusive
CN(C)c1ccc2nc3ccc(=[N+](C)C)cc-3sc2c1	CHX counter 63.7!, Pf growth 96h 0.0067µM!, Pf growth 48h 0.0067µM, Shiga inhibitor 88.0
O=C(O)c1ccc(Nc2nc(-c3cccnc3)cs2)cc1O	none
CC1CCc2c(nc3sc4c(c3c2N)CCCC4)C1 (centres undefined)	CHX counter 37, Pf growth 96h inconclusive, Shiga inhibitor active
COc1ccc(C(=O)N2CCCCCC2)cc1OC1CCN(C(C)=O)CC1	Pf growth 96h 10.4µM
CCCOc1cccc(C2C(C(=O)c3cc4ccccc4o3)=C(O)C(=O)N2c2cc(C)on2)c1 (centres undefined)	Pf growth 96h 3.7µM, Pf growth 48h inconclusive, SARS PLP yeast inconclusive
CCOc1ccc2[nH]c3c(NCCC(C)C)ncnc3c2c1	CHX counter 14.3, Pf growth 96h inconclusive, Pf growth 48h inconclusive
CNC(=S)Nc1cccc(C(C)=O)c1	none
CNC(C)C#Cc1ccc2c(=O)c3c(OC)cccc3oc2c1 (centres undefined)	CHX counter 36.5, Pf growth 96h inconclusive, Pf growth 48h inconclusive, Shiga inhibitor 46.0 (no result: AMA1-RON2 inh)
CCn1c(COc2cccc(C)c2C)nnc1SCC(=O)N1CCN(c2ccc(OC)cc2)CC1	Pf growth 96h 9.3µM, Pf growth 48h inconclusive
COc1cc2c(cc1OC)/C(=C/C(=O)c1ccc(OC)c([N+](=O)[O-])c1)NCC2	CHX counter 11, Pf growth 96h inconclusive
CC(=O)c1ccc(N(C(=O)Cn2nnc(-c3ccccc3)n2)C(C(=O)NC2CCCCC2)c2ccccn2)cc1 (centres undefined)	Pf growth 96h 9.28µM
O=C(Nc1cc(S(=O)(=O)N2CCOCC2)ccc1N1CCOCC1)c1cccc(Cl)c1	none (no result: CHX counter, Pf growth 96h, Pf growth 48h, Shiga inhibitor, SARS PLP yeast)
Nc1cc(=O)[nH]c(SCC(=O)NNC(=O)c2ccccc2)n1	none (no result: CHX counter, Shiga inhibitor)
Cc1cc(C)c(NC(=O)CS(=O)CC(=O)NC2CCCc3ccccc32)c(C)c1 (centres undefined)	Pf growth 96h 10µM, AMA1-RON2 inh inconclusive
COc1ccc(-c2nc3ccc(C)cn3c2NCc2ccccc2)cc1SC1CCCCC1	Pf growth 96h 6.57µM, Pf growth 48h 10.4µM (no result: CHX counter, Shiga inhibitor)
CN(C(=O)CN1C(=O)S/C(=C\c2ccc(Cl)cc2)C1=O)C1CCS(=O)(=O)C1 (centres undefined)	none
CN(C)c1ccc(C(=S)NC2CCCCC2)cc1	CHX counter 24.5, Shiga inhibitor 69.2
Cc1ccsc1C(=O)Nc1nccs1	CHX counter 16.3, Shiga inhibitor 60.3
CCN(Cc1cccc(F)c1)C(=O)c1ccc2ccccc2n1	CHX counter 39.9
CC(C)=CCN1CCN(Cc2cnc(-c3ccccc3)s2)CC1CCO (centres undefined)	Pf growth 48h inconclusive
CCc1cc2c(SCc3ccc(C(=O)OC)o3)ncnc2s1	none
O=C(COC(=O)CCNS(=O)(=O)c1ccccc1)NC(=O)c1ccccc1	none (no result: CHX counter, Shiga inhibitor)

Assay outcomes deposited in PubChem BioAssay by National Center for Advancing Translational Sciences (NCATS).
